In PubChem BioAssay one finds composite z-score, z-score and composite Z-score data, which are given here for six molecules.

Structures are written as SMILES. Calls of active or inactive are those of the source.

Experiment [1] has as its system Human papillomavirus type 1a protein E7 (residues 44-93). Description: small molecules binding HPV E7 44-93 – biochemical, small-molecule microarray, residues 44-93, 635 nm fluorescence, primary screen (AID 1108).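 Note: E7 fragment applied at 1 µg/mL in TBST for 1 h at 4 C; score combines spot fluorescence with its signal to noise ratio.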 Conditions: fluorescence 635 nm, higher = more signal.
Experiment [2] in a line: hepatitis C replication reporter changes, two-sided – Huh7 cells, luciferase reporter, HCV replication inhibitor project, primary screen (AID 1109).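 Note: huh7 hepatoma cells harbouring a luciferase neomycin HCV replicon reporter; luciferase luminescence as measure of HCV replicon replication; test concentration not given here.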 Conditions: Huh7 HCV replicon luciferase reporter, 48 h; higher = more signal. On the technique in general: Reporter assays use an easily measured gene product as a stand-in for the process of interest.
For experiment [3], the target named is Left-right determination factor 2 (Homo sapiens) (UniProt O00292). The experiment can be described thus: small molecules binding LEFTY2 protein – biochemical, small-molecule microarray, 635 nm fluorescence scan, primary screen (AID 1110). Conditions: higher = more signal.
Experiment [4] addresses Calmodulin-1 (Homo sapiens) (UniProt P0DP23). Description: small molecules binding calmodulin-1 with EGTA – biochemical, small-molecule microarray, Cy5-labelled CALM1, profiling panel (AID 1111).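 Note: labelled calmodulin applied in Tris saline Tween buffer holding calcium plus EGTA and DTT.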 Conditions: Cy5-CALM1 binding fluorescence, higher = more signal.
Experiment [5] shares this target. Description: small molecules binding Ca-loaded calmodulin-1 – biochemical, small-molecule microarray, Cy5-labelled CALM1, plus calcium, artefact control for SMM control-protein annotation, profiling panel (AID 1112).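 Note: score merges spot fluorescence with signal to noise from triplicate slides.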 Conditions: Cy5-CALM1 binding fluorescence, higher = more signal.
Experiment [6] in a line: probe aWnt5a binding to arrayed compounds – biochemical, biotinylated probe, 635/667 nm fluorescence, primary screen (AID 1113).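 Note: score merges 667 nm fluorescence intensity with signal-to-noise per printed feature.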 Conditions: small-molecule microarray, higher = more signal.
Experiment [7] is described as follows: probe aShh binding to arrayed compounds – biochemical, biotinylated probe, 635/667 nm fluorescence, primary screen (AID 1114).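 Note: probe is biotin-labelled aShh protein from a stem cell growth factor screen; measures binding of labelled protein to compounds printed on the slide; score merges feature fluorescence at 667 nm with signal-to-noise.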 Conditions: small-molecule microarray, higher = more signal.
The nature of experiment [8]: probe aNog binding to arrayed compounds – biochemical, biotinylated probe, 635/667 nm fluorescence, primary screen (AID 1115).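 Note: probe is biotinylated aNog protein used at 0.15 µg/mL for 1 h at 4 C; z-score combines 667 nm fluorescence of each spot with its signal to noise.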 Conditions: small-molecule microarray, higher = more signal.
Experiment [9] addresses Torsin-1A-interacting protein 1 (Homo sapiens) (UniProt Q5JTV8). The experiment can be described thus: compound microarray binding of lysate hLAP1 – cell lysate, small-molecule microarray, COS7 lysate, 635/667 nm fluorescence, primary screen (AID 1116). Conditions: 635 nm fluorescence, higher = more signal.
In experiment [10] the target is Alpha-bungarotoxin (Bungarus multicinctus) (UniProt P60615). Description: compounds binding labelled alpha-BTX control protein – biochemical, small-molecule microarray, Alexa647 label, 635/667 nm fluorescence, artefact control for SMM control protein annotation, profiling panel (AID 1117). Conditions: alpha-BTX-A647 binding fluorescence, higher = more signal.
Experiment [11] addresses Albumin (Bos taurus) (UniProt P02769). Description: compounds binding labelled BSA control protein – biochemical, small-molecule microarray, Alexa647 label, 635/667 nm fluorescence, artefact control for SMM control protein annotation, profiling panel (AID 1118).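 Note: score merges 667 nm emission intensity and signal-to-noise per printed compound spot.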 Conditions: BSA-A647 binding, fluorescence 635 nm, higher = more signal.
A short description of experiment [12]: probe aXIP binding to arrayed compounds – biochemical, NeuroSMM set, 635/667 nm fluorescence, primary screen (AID 1119).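 Note: probe is the protein aXip251-270 applied at 1 µg/mL to compound-printed slides; binding of probe to printed compounds measured as 667 nm fluorescence plus signal to noise.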 Conditions: small-molecule microarray, higher = more signal, called active from +8 up or from −8 down.
Experiment [13] can be described thus: probe aNOTCH3 binding on compound microarray – biochemical, small-molecule microarray, 635/667 nm fluorescence, primary screen (AID 1120).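 Note: probe is a biotin-tagged antibody raised against NOTCH3 rather than NOTCH3 protein; score merges spot fluorescence near 667 nm with spot signal to noise.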 Conditions: higher = more signal.
Experiment [14] in a line: probe aNOTCH2 binding on compound microarray – biochemical, small-molecule microarray, 635/667 nm fluorescence, primary screen (AID 1121).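 Note: score merges feature fluorescence read at 667 nm with its signal to noise.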 Conditions: higher = more signal.
Experiment [15] concerns the target Carbonic anhydrase 2 (Homo sapiens) (UniProt P00918). The experiment can be described thus: compounds binding carbonic anhydrase 2 – biochemical, small-molecule microarray, Alexa647-labelled CAII, profiling panel (AID 1122). Conditions: CAII-A647 binding fluorescence, higher = more signal.
Experiment [16] is described as follows: COS7 lysate on small-molecule microarray, probe aHis, 635 nm (AID 1123).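 Note: z-score combines 667nm fluorescence intensity with signal-to-noise per printed compound spot.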 Conditions: COS7 cell lysate, fluorescence, higher = more signal.
Experiment [17] is described as follows: probe aLAP1 signal on lysate-treated microarray – cell lysate, small-molecule microarray, COS7 lysate, primary screen (AID 1124).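 Note: lysate comes from COS7 cells expressing LAP1 and is applied at 0.3 µg/mL; score merges spot fluorescence near 667 nm with signal-to-noise over triplicate slides.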 Conditions: probe aLAP1, fluorescence, higher = more signal.
Experiment [18] concerns Sam68 (KHDRBS1). The experiment can be described thus: compounds binding KHDRBS1 protein – biochemical, small-molecule microarray, 635 nm fluorescence, primary screen (AID 1125).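 Note: score merges 667 nm channel intensity with signal to noise over triplicate slides.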 Conditions: higher = more signal.
The test system of experiment [19] is Chordin-like protein 2 (CHRDL2). The experiment can be described thus: compounds binding chordin-like 2 – biochemical, small-molecule microarray, 635 nm fluorescence, primary screen (AID 1126).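 Note: printed compound slides probed with Chrdl2 protein at 4 µg/mL for 1 h at 4 C; score merges 667 nm emission intensity with signal to noise over three replicate slides.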 Conditions: fluorescence 635 nm, higher = more signal.
For experiment [20], the target named is Concanavalin-A (Canavalia ensiformis) (UniProt P02866). The experiment can be described thus: compounds binding concanavalin A lectin – biochemical, small-molecule microarray, Alexa647 label, 635 nm, artefact control for SMM control protein annotation, primary screen (AID 1127).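 Note: z combines 667 nm emission intensity with signal-to-noise across three replicate slides.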 Conditions: ConA-A647 binding fluorescence, higher = more signal.
Concanavalin-A (Canavalia ensiformis), sequence (P02866 whole entry, looked up): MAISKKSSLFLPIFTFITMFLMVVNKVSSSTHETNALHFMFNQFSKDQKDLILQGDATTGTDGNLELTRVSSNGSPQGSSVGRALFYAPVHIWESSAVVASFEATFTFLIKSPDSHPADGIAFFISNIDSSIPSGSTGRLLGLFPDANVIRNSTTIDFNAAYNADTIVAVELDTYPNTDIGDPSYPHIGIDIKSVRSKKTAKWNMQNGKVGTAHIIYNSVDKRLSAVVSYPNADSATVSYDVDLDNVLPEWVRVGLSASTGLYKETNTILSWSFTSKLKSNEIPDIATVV

Torsin-1A-interacting protein 1 (Homo sapiens), sequence (Q5JTV8 whole entry, looked up): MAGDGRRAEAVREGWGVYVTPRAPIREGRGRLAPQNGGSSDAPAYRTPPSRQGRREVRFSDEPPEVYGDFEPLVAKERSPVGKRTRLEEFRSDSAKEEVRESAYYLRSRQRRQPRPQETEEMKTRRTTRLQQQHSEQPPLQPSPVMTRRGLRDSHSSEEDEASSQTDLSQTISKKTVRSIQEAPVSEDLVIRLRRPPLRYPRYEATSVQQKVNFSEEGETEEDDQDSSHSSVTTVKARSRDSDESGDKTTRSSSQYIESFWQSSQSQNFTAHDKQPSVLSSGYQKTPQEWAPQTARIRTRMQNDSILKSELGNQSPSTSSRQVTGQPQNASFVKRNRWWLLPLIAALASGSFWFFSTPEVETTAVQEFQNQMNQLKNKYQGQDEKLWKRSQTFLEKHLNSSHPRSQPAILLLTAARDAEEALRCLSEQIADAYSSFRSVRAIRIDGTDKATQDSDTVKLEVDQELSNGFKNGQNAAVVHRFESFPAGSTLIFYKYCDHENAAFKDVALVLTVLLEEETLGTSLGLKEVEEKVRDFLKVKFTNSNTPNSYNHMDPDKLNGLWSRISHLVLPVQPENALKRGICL
Albumin (Bos taurus), sequence (P02769 whole entry, looked up): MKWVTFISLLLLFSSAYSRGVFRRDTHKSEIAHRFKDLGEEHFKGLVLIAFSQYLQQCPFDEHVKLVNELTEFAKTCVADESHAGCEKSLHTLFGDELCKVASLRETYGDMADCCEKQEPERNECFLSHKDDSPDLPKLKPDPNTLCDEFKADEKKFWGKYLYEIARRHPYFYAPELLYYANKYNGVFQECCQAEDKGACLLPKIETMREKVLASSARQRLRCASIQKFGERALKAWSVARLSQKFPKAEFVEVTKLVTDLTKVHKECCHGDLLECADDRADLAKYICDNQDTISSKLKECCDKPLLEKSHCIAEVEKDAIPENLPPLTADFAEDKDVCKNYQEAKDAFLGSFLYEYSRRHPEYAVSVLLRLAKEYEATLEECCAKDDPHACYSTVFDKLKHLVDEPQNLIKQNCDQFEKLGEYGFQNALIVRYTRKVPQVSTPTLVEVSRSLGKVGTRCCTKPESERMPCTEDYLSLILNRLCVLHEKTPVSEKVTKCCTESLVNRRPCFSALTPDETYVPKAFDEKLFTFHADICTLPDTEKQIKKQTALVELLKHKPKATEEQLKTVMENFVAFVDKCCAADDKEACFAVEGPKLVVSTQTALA
Alpha-bungarotoxin (Bungarus multicinctus), sequence (P60615 whole entry, looked up): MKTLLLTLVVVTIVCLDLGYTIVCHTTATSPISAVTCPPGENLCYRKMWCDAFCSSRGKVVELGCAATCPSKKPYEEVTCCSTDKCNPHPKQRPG
Left-right determination factor 2 (Homo sapiens), sequence (O00292 whole entry, looked up): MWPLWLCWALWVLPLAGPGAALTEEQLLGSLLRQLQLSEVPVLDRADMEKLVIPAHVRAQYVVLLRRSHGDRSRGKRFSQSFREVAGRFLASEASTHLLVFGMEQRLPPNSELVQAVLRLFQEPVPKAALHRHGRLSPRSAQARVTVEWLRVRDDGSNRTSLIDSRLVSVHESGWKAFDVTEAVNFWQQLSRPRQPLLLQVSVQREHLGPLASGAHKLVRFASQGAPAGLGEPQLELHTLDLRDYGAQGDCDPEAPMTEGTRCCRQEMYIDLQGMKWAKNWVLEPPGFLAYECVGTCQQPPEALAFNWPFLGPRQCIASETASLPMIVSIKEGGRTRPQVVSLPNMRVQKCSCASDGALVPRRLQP

For `CO[C@H]1O[C@H](CO)[C@@H](OC(=O)c2ccc(Br)cc2)[C@@H]2OC(=O)[C@@H](Cc3ccc4ccccc4c3)C/C=C/C[C@H](Cc3ccc4ccccc4c3)C(=O)O[C@@H]12`, the composite z-score in [1] was 0.872; in experiment [3], -0.255; in [4] it was 1.29; in [5], -0.145; in experiment [6] it was -0.0894; in experiment [7], -0.16. Further, the composite z-score is -0.241 in experiment [8]; 1.22 in experiment [9]; 0.528 in experiment [10]; 0.934 in experiment [11]; 0.109 in [13]; 0.0043 in experiment [14]. The composite z-score in [15] was 0.63; in experiment [16], 1.93; in experiment [17], 0.547; in [18] it was 1.24; in experiment [19], -0.517; in [20], 0.275. The z-score in experiment [2] is -1.13. In [12], the composite Z-score is 0.589 (inactive).

For the molecule `O=C1O[C@@H](c2ccccc2)[C@@H](c2ccccc2)N2[C@@H](c3ccc(O)cc3)[C@]3(C(=O)Nc4ccc(C#CCCO)cc43)[C@@H](C(=O)Nc3nc4ccccc4s3)[C@H]12`, the composite z-score in experiment [1] was 1.23; in experiment [3] it was 0.173; in experiment [4], 0.289; in experiment [5], -0.331; in [6], -0.0405; in experiment [7], 0.108. For the same molecule, the composite z-score in experiment [8] is 0.128; in [9] it was 1.2; in experiment [10], 1.66; in experiment [11], 0.827; in experiment [13], -0.0265; in experiment [14] it was -0.115. The composite z-score is 0.507 in experiment [15]; 0.999 in [16]; 0.887 in [17]; 1.29 in experiment [18]; -0.0623 in experiment [19]; 0.616 in [20]. Further, the z-score in experiment [2] is -0.0469. Moreover, the composite Z-score in [12] is -0.0011 (inactive).

In the case of `NC(=O)NCC#Cc1ccc2c(c1)[C@]1(C(=O)N2)[C@H](C(=O)Nc2nc3ccccc3s2)[C@H]2C(=O)O[C@H](c3ccccc3)[C@H](c3ccccc3)N2[C@@H]1c1ccc(O)cc1`, the composite z-score in experiment [1] is 0.944; in experiment [3] it was 0.215; in experiment [4] it was 1.29; in [5], 0.414; in experiment [6], -0.0445; in experiment [7] it was -0.0243. Besides, the composite z-score in experiment [8] was 0.23; in [9], 0.187; in experiment [10], 1.64; in experiment [11], -0.0229; in experiment [13], 0.114; in [14] it was 0.103. Further, the composite z-score in experiment [15] was 0.0856; in experiment [16], -0.482; in experiment [17], 0.274; in [18], 0.846; in experiment [19], 0.402; in experiment [20], 1.07. The z-score in experiment [2] was -0.797. Moreover, in [12], the composite Z-score was 0.157 (inactive).

As for `NC(=O)N1C(=O)C2C(C1=O)C1C=C(CCCO)C2C(c2cccs2)N1Cc1cc2c(cc1Br)OCO2` (stereo not given), the composite z-score was 0.183 in experiment [1]; -0.451 in [3]; 1.03 in [4]; 0.25 in experiment [5]; -0.0685 in experiment [6]; 0.147 in [7]. In addition, the composite z-score in experiment [8] is 0.244; in [9] it was 0.333; in [10] it was 1.23; in experiment [11], 0.429; in [13] it was -0.0328; in experiment [14] it was -0.12. Further, the composite z-score in experiment [15] is 0.757; in experiment [16], 1.04; in [17] it was -0.0752; in experiment [18] it was 0.234; in experiment [19], -0.663; in [20] it was 0.827. The z-score in [2] amounted to 0.199. For the same molecule, the composite Z-score in experiment [12] is -0.483 (inactive).

As to `CCCCN1CC=CC23O[C@@H]4/C=C\CCC(C)OC(=O)C4[C@H]2C(=O)N(CCCCCCO)[C@@H]3C1=O` (stereo not given in full), the composite z-score is 0.111 in [1]; -0.567 in experiment [3]; 0.119 in experiment [4]; 0.282 in experiment [5]; 0.0321 in experiment [6]; -0.0709 in [7]. The composite z-score in [8] is -0.168; in [9], 1.47; in experiment [10] it was -0.637; in experiment [11] it was 0.5; in [13] it was -0.307; in experiment [14], -0.228. Further, the composite z-score was 0.86 in experiment [15]; 0.177 in experiment [16]; 0.54 in experiment [17]; -0.168 in experiment [18]; -0.361 in experiment [19]; -0.34 in experiment [20]. Also, the z-score in experiment [2] was -0.0691. Besides, the composite Z-score in [12] is -0.59 (inactive).

In the case of `CC(C)N1CC=CC23O[C@@H]4C=CCCOC(=O)C4[C@H]2C(=O)N(CCO)[C@@H]3C1=O` (stereo not given in full), the composite z-score in [1] was -0.478; in experiment [3], -0.289; in [4], -0.343; in experiment [5] it was -0.348; in experiment [6] it was -0.224; in [7], -0.282. The composite z-score in [8] is -0.0852; in experiment [9], -0.494; in experiment [10], -0.048; in [11] it was 0.0894; in experiment [13], -0.305; in experiment [14], -0.125. Also, the composite z-score in experiment [15] is 0.763; in experiment [16] it was -0.548; in experiment [17], 0.199; in [18], -0.354; in [19] it was -0.414; in experiment [20], 0.172. In [2], this molecule returned a z-score of 0.516. In addition, the composite Z-score in experiment [12] is -0.455 (inactive).
